Source: PubChem BioAssay AID540299 (ICCB-Longwood Screening Facility, Harvard Medical School, 2011)
Where “and” joins values, the source holds several entries; their conditions need not be identical. Identical values can stand only once. The whole screen tested about 100,000 compounds, of which about 440 (0.44%) were called active. Cut-off read from the data, not from the text of the source: active = inhibition above about 21% (passing the limit was not always enough); inactive = the rest. The sample as a whole holds a higher share of actives than the screen did. The source holds several records for some structures; these can differ, active in one and inactive in another.

Target: 1,4-dihydroxy-2-naphthoyl-CoA synthase (Mycobacterium tuberculosis (strain ATCC 25618 / H37Rv)) (UniProt P9WNP5)
Sequence (P9WNP5 whole entry, looked up): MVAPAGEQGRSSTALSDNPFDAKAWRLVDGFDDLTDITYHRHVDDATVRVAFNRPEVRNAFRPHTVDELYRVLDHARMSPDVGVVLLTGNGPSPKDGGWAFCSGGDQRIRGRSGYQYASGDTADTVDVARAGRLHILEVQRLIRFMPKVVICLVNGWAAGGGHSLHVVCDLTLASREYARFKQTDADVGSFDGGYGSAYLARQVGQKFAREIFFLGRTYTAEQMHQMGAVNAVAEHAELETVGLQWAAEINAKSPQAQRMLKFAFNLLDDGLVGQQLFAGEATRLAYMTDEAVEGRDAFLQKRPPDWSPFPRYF
Assay: M. tuberculosis MenB inhibitors, primary screen, biochemical, absorbance (AID 540299)
Conditions: MenB enzyme assay, absorbance read-out; stronger effect = higher value; concentration not given here

| SMILES | inhibition |
| --- | --- |
| O=C(O)C1CCCN(C(=O)c2cnn(-c3ccccc3)c2-n2cccc2)C1 (configuration not stated) | 1.1% (inactive) |
| COc1ccc2nc(SC)[nH]c2c1 | 0.13% (inactive) |
| O=C(O)c1ccc2[nH]c(=O)c(=O)[nH]c2c1 | 6.67% (inactive) and 1.98% (inactive) |
| CN(Cn1nc(Nc2ccccc2F)sc1=S)C1CCCCC1 | 4.42% (inactive) |
| CC(C)(C)CNC(=S)NN | -27.8% (inactive) |
| COc1cc(OC)c(NC(=O)C2CCCN(S(=O)(=O)c3ccc4c(c3)oc(=O)n4C)C2)cc1Cl (configuration not stated) | -18.8% (inactive) |
| Cc1c(/C=C(\C#N)C(=O)Nc2nccs2)cc(C#N)n1C | 0.38% (inactive) |
| CCOC(=O)N1CCC(NC(=O)Cn2nc(Cc3cccnc3)c3ccccc3c2=O)CC1 | 13.3% (inactive) |
| CC1CCCC(NC(=O)COC(=O)c2cccc(S(=O)(=O)N(C)C)c2)C1C (configuration not stated) | -17.8% (inactive) |
| CC(=O)n1c2ccccc2c2nc(C)sc21 | -21.4% (inactive) |
| O=C(Nc1ccccc1C(=O)N1CCCC1)Oc1ccccc1 | 3.13% (inactive) |
| CC(C)(C)c1ccc(OCc2nnc(SCC(N)=O)n2-c2ccccc2)cc1 | -20.4% (inactive) |
| O=C(COC(=O)Cn1[nH]c(=O)c2ccccc2c1=O)Nc1ncc(Cl)cc1Cl | 1.74% (inactive) |
| O=C(CN1CCCCC1)N1N=C(c2cccs2)CC1c1ccc(O)cc1 (configuration not stated) | -15.9% (inactive) |
| C1CCC(NC2CCCC2)C1 | -21.1% (inactive) |
| N#CSc1ccc(N)c(Br)c1 | 24.6% (active) |
| O=S1(=O)CCC(NC2CCCCC2)C1 (configuration not stated) | 49.9% (active) |
| COc1cc(CNC(=O)c2ccc(N(C)C)cc2)cc(OC)c1OC | -9.81% (inactive) |
| CC1C(=O)N2CCCc3cc(S(=O)(=O)NCc4ccc(F)cc4)cc1c32 (configuration not stated) | -7.22% (inactive) |
| Cc1ccc2c(c1)c1c3n2CCN(C2CCO2)C3CCC1 (configuration not stated) | -8.76% (inactive) |
| CCOC(=O)c1ccc(NC(=O)C(CC)Sc2nnc(C)n3c2cc2occc23)cc1 (configuration not stated) | -38.3% (inactive) |

| SMILES | inhibition |
| --- | --- |
| COC(=O)c1ccccc1NC(=O)C1CCN(S(=O)(=O)c2ccc(OC)c(OC)c2)CC1 | -4.4% (inactive) |
| CCN(CC)c1ccc2cc(C(N)=O)/c(=N\NC(=O)c3ccccc3)oc2c1 | -13.9% (inactive) |
| O=C(NCCc1ccccc1)Nc1ccccc1 | 8.56% (inactive) |
| Cc1ccc2c(c1)cc(CN(Cc1ccco1)C(=O)c1ccccc1)c1nnnn12 | 32.8% (active) |
| Oc1ccc(SSc2ccc(O)cc2)cc1 | 40.7% (active) |
| CN1C(=O)C(S(=O)(=O)c2ccccc2)C2CC1(C)Oc1ccccc12 (configuration not stated) | 11.3% (inactive) |
| COC(=O)Cc1cnc(NC(=O)CSc2nc(C(C)C)cc(=O)[nH]2)s1 | -54% (inactive) |
| CN(Cc1cccc(Cl)c1Cl)CC(O)COCc1ccccc1 (configuration not stated) | -5.12% (inactive) |
| CC(C)(C)c1oc2cc(Br)c(O)cc2c1C(=O)O | -32.6% (inactive) |
| CCN(c1ccccc1)S(=O)(=O)c1ccc(Sc2nnc(-c3cccs3)n2CC2CCCO2)nc1 (configuration not stated) | -29.5% (inactive) |
| O=C(NCc1ccco1)OCC(F)(F)F | 8.37% (inactive) |
| CCCC(=O)N1CCN(c2ccc(NC(=O)c3ccco3)cc2Cl)CC1 | 36.3% (active) |
| CN1C(=O)C(C(=O)O)C2CC1Oc1ccccc12 (configuration not stated) | 34.4% (active) |
| COc1ccccc1CNCCN1CCOCC1 | 38.3% (active) |
| N#CC(C#N)=Cc1ccc(OC(=O)c2cccs2)cc1 | 0.71% (inactive) |
| COc1ccc(-c2nn(C)c3ccccc23)cc1 | 4.51% (inactive) |
| O=S(=O)(/C=C/c1ccccc1)N1CCN(CCc2ccncc2)CC1 | -2.97% (inactive) |
| CC(Oc1ccccc1)c1nn2c(-c3cccnc3)nnc2s1 (configuration not stated) | -64.7% (inactive) |
| CCCc1ccc(OCCNC(C)=O)c(OC)c1 | 11.5% (inactive) |
| COc1nc2nonc2nc1OC | 26.7% (inactive) |
| Cc1cccc(COC(=O)Nc2ccc(N3CCCCC3)cc2)c1 | -13.2% (inactive) |

| SMILES | inhibition |
| --- | --- |
| Cc1cccc(-n2nnnc2SCC(=O)c2c[nH]c3ccccc23)c1 | -3.22% (inactive) |
| Cc1ccc(NC(=O)CN2CCc3ccccc32)cc1C | -19.3% (inactive) |
| O=C(COC(=O)c1ccc(S(=O)(=O)N2CCOCC2)cc1)Nc1ncc(Cl)cc1Cl | 3.48% (inactive) |
| COCCN=c1scc(-c2ccco2)n1/N=C/c1ccc(OC)cc1 | -60.5% (inactive) |
| CCn1c(SCc2cc(=O)n3ccsc3n2)nnc1-c1cccs1 | 9.46% (inactive) |
| CCOC(=O)c1cnc2cc(C(F)(F)F)ccc2c1N1CCCCCC1 | -32.7% (inactive) |
| O=C(O)C1C2C=CC(O2)C1C(=O)NCCc1cccc(Cl)c1 (configuration not stated) | -14.4% (inactive) |
| O=C(O)CSc1nnc(COc2ccc(Cl)cc2)n1-c1ccc(Br)cc1 | -31.3% (inactive) |
| COc1ccc(S(N)(=O)=O)cc1C(=O)OC1CCCCC1=O (configuration not stated) | -12.8% (inactive) |
| C=COc1ccc(N)cc1 | -24.2% (inactive) |
| CCO/C=N/c1c(C(=O)OCC)c2nc3ccccc3nc2n1Cc1ccccc1 | -29.7% (inactive) |
| O=C(Cn1cc(C(F)(F)F)ccc1=O)Nc1ccc(S(=O)(=O)N2CCCC2)cc1 | 17% (inactive) |
| Cc1ccc(NC(=O)c2nc[nH]c2C(=O)N2CCCCC2)c(C(=O)c2ccccc2)c1 | 39.3% (active) and -17.8% (inactive) |
| O=C1CCC(=O)N1CNc1ccc(-c2ccccc2)cc1 | -8.33% (inactive) |
| O=C(COn1nnc2ccccc21)N1CCC(Cc2ccccc2)CC1 | -32.5% (inactive) |
| O=C(COc1ncnc2c1cnn2-c1ccccc1)N1CCc2ccccc21 | -28.4% (inactive) |
| COc1cccc(NC(=O)CC2CCCCC2)c1 | -13.2% (inactive) |
| CCOC(=O)CCSc1ccccn1 | -3.2% (inactive) |
| CC1CC(C)CN(C(=O)COC(=O)c2ccccc2NC(=O)c2ccco2)C1 (configuration not stated) | 9.45% (inactive) |
| COc1cccc2c1C(=O)C1C(O)=C3C(=C(O)C1C2=O)C[C@@](O)(C(=O)CO)C[C@@H]3OC1CC(N)C(O)C(C)O1 (some centres not stated) | 4.12% (inactive) |
